Test results published in PubChem BioAssay (NCATS).
Records with an inconclusive call do not appear. A call without a number means that no potency is given here. Unmarked numbers belong to inactive results. Activity calls are given as the source filed them. The call rests on the fitted dose curve; in most records, active means well fitted inhibition curve with a large enough effect; inconclusive means small, poorly fitted or top-dose-only effect; inactive means flat fitted curve, though single readings scatter.

Experiment: qHTS for Inhibitors of Plasmodium falciparum (DD2) proliferation (AID 504314)
Conditions: P. falciparum Dd2 in erythrocytes, SYBR Green growth, 72 h; series mostly up to 6.11 µM
Text: Plasmodium falciparum is a virulent malarial parasite that kills 1-2 million people worldwide each year. Malaria not only inflicts tremendous suffering and morbidity on the human population, but has dramatically influenced the course of civilization with profound sociological and economic implications (Shah, S. 2010). Transmitted by mosquitoes, the sporozoite form of the parasite enters the blood stream to infect hepatocytes, where they become merozoites that infect red blood cells (erythrocytes). Within erythrocytes, merozoites begin a […] cycle of growth and division, after which the parasite is released to infect new red blood cells. Gametocytes, which form within erythrocytes as well, circulate in the bloodstream and are ingested by the mosquito, thereby completing the life cycle (see CDC website). To profile malarial lines for differential chemical responses and to identify inhibitors of malarial growth, an assay that measures P. falciparum growth and replication within erythrocytes was employed. This assay uses a DNA binding fluorescent dye (SYBR Green) to detect parasite DNA following cell lysis. Because mature erythrocytes lack DNA, only Plasmodium-derived DNA is detected. The P. falciparum line cp250, derived from a malarial isolate from Cambodia, (Mu, J., et al. 2010) was added to the panel of lines, Dd2, HB3, 7G8 and GB4 in this study.
Laboratory of Assay Development and Screening Technology [ADST] and NIH Chemical Genomics Center [NCGC]
Boston University, Chemistry Department, Center for Chemical Methodology and Library Development [CMLD-BU]
NIH National Institute of Allergy and Infectious Diseases [NIAID]
ADST Assay Protocol Summary:
The 1536-well SYBR Green viability assay was based on the method of Bennett et al (2004) and described previously in 1536-well format (Yuan J., et al. 2009). For screening 3 ul culture medium was dispensed into 1536 well black clear bottom plates (Aurora Biotechnologies) using a Multidrop Combi (Thermo Fisher Scientific Inc.), 23 nL compounds in DMSO were added by a pin transfer (Cleveland, P.H. and Koutz, P.J, 2005) using a pin tool-based delivery system (Kalypsys), and 5 ul of erythrocytes infected with P. falciparum one of five lines (cp250, Dd2, HB3, 7G8 or GB4, 0.3% parasitemia, 2.5% hematocrit final concentration) were added. The plates were incubated at 37C in a humidified incubator in 5% CO2 for 72 h, and 2 ul lysis buffer (20 mM Tris HCl, 10 mM EDTA, 0.16% saponin, 1.6% triton X, 10X SYBR Green I (supplied as 10,000X final concentration by Invitrogen) was added to each well. The plates were mixed for 25 sec with gentle shaking and incubated overnight at room temperature in the dark. The following morning, fluorescence intensity at 485(14) nm excitation and 535(25) nm emission wavelengths was measured on an EnVision (Perkin Elmer) plate reader. Plate reads were normalized relative to the control inhibitor (0.29 uM artemisinin) and vehicle (DMSO) wells present on each plate and then corrected by an algorithm using vehicle-only control plates at the beginning and end of the compound plate stack.
Shah, S. (2010). The Fever: how malaria has ruled humankind for 500,000 years. New York, Sarah Crichton Books.
CDC web site, http://www.cdc.gov/malaria/about/biology/index.html
Mu, J., Myers, R.A., Jiang, H., Liu, S., Ricklefs, S., Waisberg, M., Chotivanich, K., Wilairatana, P., Krudsood, S., White, N.J., et Plasmodium falciparum genome-wide scans for positive selection, recombination hot spots and resistance to antimalarial drugs Nature Genetics 2010, 42, pp 268-271
Bennett TN, Paguio, M., Gligorijevic, B., Seudieu, C., Kosar, A. D., Davidson, E., and Roepe, P. D. Novel, rapid, and inexpensive cell-based quantification of antimalarial drug efficacy Antimicrobial Agents Chemother. 2004, 48(5): pp 1807-10
Yuan J, Johnson RL, Huang RL, Wichterman J, Jiang HY, Hayton K, Fidock DA, Wellems TE, Inglese J, Austin CP, Su XZ. […]
Potency means the concentration at half of the fitted maximal effect.

SMILES	Potency	activity, negative = inhibition
N#CCCCS(=O)(=O)c1nnnn1-c1ccccc1	inactive	–
CC(=O)OC[C@H]1O[C@H](C#Cc2ccccc2)C=C[C@@H]1OC(C)=O	inactive	–
CC(=O)C1=C(C)N(CCC=Cc2ccccc2)C(=O)NC1c1ccccc1 (stereo not given)	inactive	–
C#CCCCON=C1C[C@@H](O)[C@H](O)[C@H]2[C@@H]3C(=O)N(c4ccc(F)cc4F)C(=O)[C@@H]3CC[C@H]12	inactive	–
O=C(C=Cc1ccc2c(c1)OCO2)c1ccc(F)cc1	inactive	–
C[C@@H]1CC[C@H]2C(=O)O[C@H](CN=[N+]=[N-])CN2[C@@H]1c1ccc(Br)cc1	inactive	–
CCCCc1nc2c(c3c1C[C@H](C)OC3)CN(S(=O)(=O)c1ccc(NC(C)=O)cc1)CC2	inactive	–
CC(C)Nc1oc(-c2ccccc2)nc1-c1ccc(C(F)(F)F)cc1	inactive	–
CCCCCCCc1cc2ccccc2c2c(C(=O)OC)c(C)c(C(=O)OC)n12	inactive	–
COc1ccc(-c2nc3c(c4c2C[C@H](c2ccccc2)OC4)CN(C(=O)NCc2ccco2)CC3)c(C)c1	–	-0.324% [at 1.12 µM]
CCOC(=O)N1C2=NC(C(=O)OC)=C(C(=O)OC)[C@@H]3Nc4ccccc4[C@]23C[C@H]1C(=O)OC	–	-0.255% [at 1.12 µM]
COc1ccc(O[C@H]2C=C[C@@H](c3ccccc3)O[C@H]2COC(=O)NCc2cccc3ccccc23)cc1	inactive	–
CCOC(=O)CN1C(=O)NC(CCc2ccccc2)C(C(=O)OC)=C1C (stereo not given)	inactive	–
C[C@H]1[C@H](N=[N+]=[N-])[C@H](O)CCO[C@@H]1c1ccccc1	inactive	–
COC1=C[C@H](C(=O)NCc2ccccc2)[C@@]2(C)Cc3ccccc3[C@@H]2CC1=O	inactive	–
COc1ccc(C=CC2=C[C@]3(C)C[C@]2(C)[C@H](c2ccc(OC)cc2)CC3=O)cc1	1.5 µM (active)	–
CCOC(=O)NN=C1C[C@@H](O)[C@@H](O)[C@@H]2[C@H]3C(=O)N(Cc4ccc5c(c4)OCO5)C(=O)[C@@H]3CC[C@@H]12	inactive	–
CC(C)C(=O)N[C@H]1CCCN1C(=O)C=Cc1ccccc1	inactive	–
CCCCCCCc1cc2ccccc2c2c(C(=O)OC)cc(C(=O)OC)n12	inactive	–
Cc1ccc(O[C@@H]2[C@H](O)CO[C@H]2C=CC#Cc2ccc(C(C)(C)C)cc2)cc1	inactive	–

SMILES	Potency	activity, negative = inhibition
C=CCOC(=O)N[C@H](C(C(=O)OC)=C(C)NCc1ccccc1)c1ccc2c(c1)OCO2	inactive	–
CCOC(=O)CN1C(=O)[C@@]2(C[C@@H](C)C[C@@H](C)O2)c2ccccc21	inactive	–
COc1cccc([C@H]2Oc3ccc(OC)cc3C(=NOC[C@@H](O)COCc3ccco3)[C@H]2O)c1	inactive	–
COC(=O)N[C@@H](c1ccc2ccccc2c1)C(C(C)=O)C(=O)OC (stereo not given in full)	inactive	–
Cc1cc2c(c(=O)n1Cc1ccccc1)[C@H]1O[C@](CCCCN3C(=O)c4ccccc4C3=O)(Cc3c1ccc1ccccc31)O2	1.69 µM (active)	–
CCN1C(=O)N[C@@H](CCc2ccccc2)[C@@H](C(=O)OC)[C@H]1C	–	2.52% [at 1.12 µM]
Cc1ccccc1Nc1oc(-c2ccccc2)nc1CCc1ccccc1	inactive	–
CCCCOC(OCCCC)C(O)CSc1ccc2ccccc2c1 (stereo not given)	inactive	–
COc1ccc(O[C@H]2C=C[C@@H](c3ccccc3)O[C@H]2CON=C2[C@H]3CCn4c(=O)n(-c5ccccc5)c(=O)n4[C@@H]3[C@H](O)[C@@H]3O[C@H]23)cc1	inactive	–
C#CCN1C(=O)[C@@]2(CC(C)=CC[C@@H](C)O2)c2ccccc21	inactive	–
COc1ccc2c(c1)CO[C@H]([C@H](O)CBr)[C@H]2C=Cc1ccccc1	inactive	–
COC(=O)c1nnc(N[C@@H](Cc2c[nH]c3ccccc23)C(=O)OC)nc1C(=O)OC	inactive	–
CCCCC1=CC2=C(c3ccco3)C(=O)C(C)(OC(=O)c3ccc(OC)cc3)C(=O)C2=CN1Cc1ccccc1 (stereo not given)	inactive	–
COc1ccc(-c2nc3c(c4c2C[C@H](c2ccccc2)OC4)CN(S(=O)(=O)c2ccc(NC(C)=O)cc2)CC3)c(C)c1	–	-0.765% [at 1.12 µM]
COC(=O)CCCC1=CC2=CC(=O)C(C)(OC(=O)c3cccs3)C(=O)C2=CN1c1ccc(OC)cc1 (stereo not given)	–	1.04% [at 1.12 µM]
C=CC[C@@H]1C=CC(ON=CC[C@@H]2C=C[C@@H](OC(C)=O)[C@@H](COC(C)=O)O2)[C@H](CO)O1 (stereo not given in full)	inactive	–
COC(=O)CCC(=O)OC1(C)C(=O)C=C2C=C(C3CC3)N(Cc3ccc4c(c3)OCO4)C=C2C1=O (stereo not given)	–	-0.0348% [at 1.12 µM]
C[C@@H](ON=C1[C@H]2CCn3c(=O)n(-c4ccccc4)c(=O)n3[C@@H]2[C@H](O)[C@@H]2O[C@H]12)c1cn([C@H](CO)Cc2ccccc2)nn1	inactive	–
COC(=O)C1=C(C(=O)OC)[C@@H]2N(C)c3ccccc3[C@@]23CCC(=O)N(CCCOC(C)C)C3=N1	inactive	–
C=CC1=C2C=C(C3CC3)N(Cc3ccccc3)C=C2C(=O)C(C)(OC(=O)c2ccco2)C1=O (stereo not given)	inactive	–
